Most compounds without a hit are left out; they make up all but 9.4% or so of the library.
AMA1 RON2 block – qHTS for Inhibitors of AMA1-RON; Towards Development of Antimalarial Drug Lead: Primary Screen; Plasmodium falciparum AMA1 (3D7) - RON2 peptide interaction; Potency, µM (titrated, usually from 58.2 µM), most hits filed as inhibitors; actives 0.2% (n = 360,000); AlphaScreen AMA1-biotinylated RON2 peptide binding; also: nearly all actives have a fitted effect of over 45% in size
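AMA1 (3D7) with his tag at 25 nM final met compounds first, then biotinylated RON2 peptide at 25 nM; detection used donor plus acceptor beads, 10 µg/mL apiece, read by AlphaScreen after 30 min at room temperature.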
Pf growth 48h – Primary qHTS for delayed death inhibitors of the malarial parasite plastid, 48 hour incubation; P. falciparum luciferase growth in erythrocytes, 48 h; Potency, µM (top dose mostly 28.7 µM), hits mostly inhibitors; actives 5.9% (n = 310,000); AID 504832, 2011
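Luciferase-expressing P. falciparum in infected erythrocytes (2% hematocrit, 0.1% parasitemia final) in RPMI 1640/0.5% Albumax were exposed to compound for 48 hours at 37 C, 5% CO2; growth read as luminescence.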
Pf growth 96h – Primary qHTS for delayed death inhibitors of the malarial parasite plastid, 96 hour incubation | Potency, µM (series often up to 28.7 µM), usual class: inhibitors | actives 6.9% (n = 320,000) | P. falciparum luciferase reporter growth, 96 h
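Infected RBCs, 2% Hct / 0.05% parasitemia final; luciferase-reporter P. falciparum; cpd 96 h, 37 C, 5% CO2; luciferase detection reagent; luminescence.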
SARS PLpro yeast – qHTS of Yeast-based Assay for SARS-CoV PLP; actives 0.19% (n = 330,000); Potency, µM (series often up to 32.9 µM), hits mostly activators; AID 485353, 2010; S. cerevisiae expressing SARS-CoV PLpro, growth rescue; calls by dose curve; also: nearly all actives have a fitted effect of over 55% in size
Of the large screens only hits and unclear results are named; the others gave an inactive call; ! = not confirmed by another sample. Unless noted, calls follow the shape of the dose curve; as a rule, active = well fitted curve in the direction sought with a large enough effect; inconclusive = small, poorly fitted or top-dose-only effect, or another doubt; inactive = no such curve, though single readings can be large; an effect the other way counts as inactive or inconclusive.

CC(=O)Nc1ncc(Sc2ccc([N+](=O)[O-])cc2)s1	none (no result: Pf growth 48h, Pf growth 96h, SARS PLpro yeast)
Cc1cc(NC(=O)CSc2ccc3nnc(-c4ccc(Cl)cc4)n3n2)no1	none (no result: Pf growth 48h)
Cc1ccc(OCC(=O)NCCCNC(=O)c2cccnc2)cc1	none
Cc1cc2ccccc2c(=O)n1CC(=O)N(C)c1ccc(F)cc1	Pf growth 96h 10µM
CCCn1c(SCC(=O)Nc2ccc(NC(=O)CC)cc2)nc2c1c(=O)n(C)c(=O)n2C	Pf growth 48h inconclusive
O=C(NNC(=O)C1CC1c1ccccc1)c1ccccc1F (stereo not given)	Pf growth 96h inconclusive
N#Cc1c(-c2cccs2)cc(-c2ccccn2)nc1N	Pf growth 96h 9.3µM
CCCC(=O)NC(c1ccc(OC)c(OC)c1)c1cc(Cl)c2cccnc2c1O (stereo not given)	Pf growth 48h 9.3µM, Pf growth 96h inconclusive
Cc1cc(NC(=O)C2CCCCC2)nc2c1c(=O)oc1ccccc12	Pf growth 96h 6.6µM
Cc1ccc(NC(=O)/C(=C\c2ccc([N+](=O)[O-])cc2)NC(=O)c2ccccc2)cc1	Pf growth 48h inconclusive, Pf growth 96h 5.2µM
CN(Cc1ccccc1)CC(O)COc1ccc(CNCCOc2cccnc2)cc1 (stereo not given)	Pf growth 48h 13.1µM, Pf growth 96h inconclusive
CCCCN1CC(=O)N2[C@@H]3c4cc(Br)ccc4OC[C@@H]3[C@H](C(=O)OCC)[C@]2(C)C1=O	none (no result: Pf growth 48h, Pf growth 96h, SARS PLpro yeast)
C#CC[N+]1(CC#Cc2cccc(C)c2)CCCCC1	Pf growth 48h 1.5µM
Cc1onc(C(=O)Nc2sc3c(c2C#N)CCCC3)c1[N+](=O)[O-]	none
Cc1cc(NC(=O)C2CCCC2)nc2c1c(=O)oc1ccccc12	none
COc1cc(C(=O)NCC(c2cccnc2)N2CCN(c3ccccc3)CC2)cc(OC)c1OC (stereo not given)	Pf growth 48h 13.1µM, Pf growth 96h inconclusive
O=S(=O)(c1ccccc1)N1CCN(c2ncccn2)CC1	none (no result: Pf growth 96h)
O=C(NCc1ccncc1)[C@@H]1CCCN1C(=O)[C@H]1CCCN1C(=O)c1cccc(Cl)c1	none (no result: Pf growth 48h, Pf growth 96h, SARS PLpro yeast)
O=S(=O)(c1ccc(F)cc1)N1CCN(c2ncccn2)CC1	Pf growth 48h 2.1µM
C=CC1CN2CCC1CC2C(O)c1ccnc2ccccc12 (stereo not given)	none (no result: Pf growth 48h, Pf growth 96h, SARS PLpro yeast)
COc1cc(C(=O)NCC(c2cccnc2)N2CCN(C)CC2)cc(OC)c1OC (stereo not given)	none
O=C(Nc1ccc(Cl)c(Cl)c1)Nc1nc(-c2ccccc2)cs1	Pf growth 48h inconclusive, Pf growth 96h 2.3µM
CC(=O)N1c2ccc(S(=O)(=O)N3CCC(C(=O)N4CCN(c5cc(Cl)ccc5C)CC4)CC3)cc2CC1C (stereo not given)	Pf growth 48h inconclusive
CCc1ccc(NC(=O)CSc2nc3ccsc3c(=O)n2CCC(=O)O)cc1	Pf growth 96h 7.4µM
C[C@H]1c2cccc(O)c2C(O)=C2C(=O)[C@]3(O)C(O)=C(C(N)=O)C(=O)[C@@H](N(C)C)[C@@H]3[C@@H](O)[C@@H]21	AMA1 RON2 block inconclusive, Pf growth 48h 4.65µM, Pf growth 96h 0.738µM
CN(Cc1ccccc1)C(=O)CCC1CCN(S(C)(=O)=O)CC1	Pf growth 96h 11.7µM
COc1ccc2nc(N3C(=O)CC(C(C)c4ccccc4)C3=O)sc2c1 (stereo not given)	Pf growth 96h 3.7µM
COCc1c(C(=O)N/N=C(\C)c2ccc(Cl)s2)nnn1-c1nonc1N	Pf growth 96h inconclusive
COC(=O)Cc1cc(=O)[nH]c(/N=C(\N)Nc2ccc(C(C)C)cc2)n1	Pf growth 96h 0.828µM
COc1ccccc1N1CCN(C2CCCN(Cc3c(F)cccc3F)C2)CC1 (stereo not given)	none
O=C(CCCN1CCC(O)(c2ccc(Cl)cc2)CC1)c1ccc(F)cc1	Pf growth 48h 7.38µM, Pf growth 96h 6.57µM
CCCN(CCC)C(=O)CC(c1ccccc1)c1cc(Br)ccc1O (stereo not given)	Pf growth 48h 13µM (no result: Pf growth 96h)
CCn1nc(C(=O)Nc2ccccc2N2CCCC2)c2ccccc2c1=O	AMA1 RON2 block inconclusive, Pf growth 48h inconclusive, Pf growth 96h inconclusive
COc1ccc(-n2c(C)c3c(OC)cccc(=O)c3c2C)cc1	Pf growth 48h inconclusive, Pf growth 96h 10µM
C=CCSc1n[nH]c(-c2ccc(OC)cc2)n1	none (no result: Pf growth 96h)
O=C(CN1CCN(CC(=O)c2ccccc2)CC1)c1ccccc1	none (no result: Pf growth 48h, Pf growth 96h, SARS PLpro yeast)
O=C(c1ccccc1)c1ccc2nc(N3CCN(C(=O)c4ccco4)CC3)c3nncn3c2c1	Pf growth 96h 3.3µM (no result: Pf growth 48h)
CCOC(=O)N1CCc2c(sc3nc[nH]c(=O)c23)C1	none
Fc1ccccc1CNCCc1ccc2c(c1)OCO2	none
O=C(NCCc1ccccc1)C1(c2ccccc2)CC1(Cl)Cl (stereo not given)	Pf growth 96h inconclusive
CCc1cc2c3c([nH]c2cc1S(=O)(=O)N1CCC2(CC1)OCCO2)CCCC3=O	Pf growth 48h inconclusive, Pf growth 96h inconclusive
CN(C)CCCOC(=O)c1cc2ccccc2o1	Pf growth 48h 2.6µM, Pf growth 96h inconclusive
O=C(/C=C/c1cc(Br)ccc1F)OCC(=O)N1CCOCC1	none (no result: Pf growth 48h, Pf growth 96h)
COc1cccc(CNC(=O)C(=O)NCCC2CCCCN2S(=O)(=O)c2cccs2)c1 (stereo not given)	Pf growth 48h inconclusive, Pf growth 96h inconclusive
CN1[C@@H]2CC[C@H]1CC(OC(=O)C1C=Nc3ccccc31)C2 (stereo not given in full)	Pf growth 48h inconclusive, Pf growth 96h 13µM
C[N+](C)(C)c1ccc(/C=N/Nc2nc(Cl)c(C#N)c(Cl)c2Cl)cc1	Pf growth 48h 2.1µM, Pf growth 96h inconclusive
O=C(Nc1cc(S(=O)(=O)N2CCOCC2)ccc1N1CCOCC1)c1ccc(S(=O)(=O)N2CCCCC2)cc1	Pf growth 48h 11.7µM, Pf growth 96h inconclusive
O=C(Nc1cc(S(=O)(=O)N2CCOCC2)ccc1N1CCOCC1)c1cccc(S(=O)(=O)N2CCCCC2)c1	Pf growth 48h inconclusive, Pf growth 96h inconclusive
CC1C(c2ccccc2)N(C)C(c2ccccc2)CC1(O)c1ccccc1 (stereo not given)	none (no result: Pf growth 96h)
COc1cc(/C=C(\C#N)c2ccccn2)ccc1OCc1ccccc1	Pf growth 48h 9.3µM, Pf growth 96h inconclusive
C#Cc1ccc(NC(=O)C2(C)CCN2C(=O)C2(c3ccccc3)CC2)cc1 (stereo not given)	none (no result: Pf growth 48h, Pf growth 96h, SARS PLpro yeast)
COc1ccc(C(=O)Nc2cnc3ccccn3c2=O)cc1	Pf growth 96h inconclusive
CCCCN(C)CC(O)Cn1cc(/C=C/C(=O)c2cccs2)c2ccccc21 (stereo not given)	Pf growth 48h 8.28µM, Pf growth 96h 4.15µM
COc1ccccc1Oc1ccc(S(=O)(=O)N2CCN(C)CC2)cc1	none
CCN(CC)S(=O)(=O)c1ccc(F)c(C(=O)NCCC(C)C)c1	Pf growth 96h 4.1µM
O=C(Nc1cccc2ccccc12)/C(=C/c1ccc([N+](=O)[O-])cc1)NC(=O)c1ccccc1	Pf growth 48h inconclusive, Pf growth 96h 9.3µM

Screens from PubChem BioAssay.
